Laboratory results: article PMC8384837, “Expanding the binding specificity for RNA recognition by a PUF domain”
Changes are numbered by the printed parent chain.

Tests used:
Assay in all cases: yeast three-hybrid, YBZ-1, SC-Leu-His + 0.5 mM 3-AT, 4 days
Settings in all cases: tags: N-Gal4 AD-HA kept; label: inside an RPR1-promoter hybrid RNA with tandem MS2 sites; ssRNA
[1] = biological target: PUM1 PUF domain R5-KHL (Homo sapiens, UniProt Q14671 828-1176, C1007K;R1008H;Q1011L)
How it was run: (§1)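 Repeat regions from input (SC-Leu) and selection (SC-Leu-His + 0.5 mM 3-AT) plates were PCR-amplified and Illumina-sequenced after four days of growth. The cells were strain YBZ-1 with a LexA–MS2 coat fusion and a HIS3 reporter, co-expressing Pumilio-1 PUF domain libraries and matching RNA elements from a centromeric plasmid. The interaction score is the log change in variant frequency from input to selection, taken in log2 with a pseudocount of 1 for absent variants.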

[2] = biological target: T1, PUM1 PUF domain R6-KWR (Homo sapiens, UniProt Q14671 828-1176, N1043K;Y1044W;Q1047R)
T1 sequence: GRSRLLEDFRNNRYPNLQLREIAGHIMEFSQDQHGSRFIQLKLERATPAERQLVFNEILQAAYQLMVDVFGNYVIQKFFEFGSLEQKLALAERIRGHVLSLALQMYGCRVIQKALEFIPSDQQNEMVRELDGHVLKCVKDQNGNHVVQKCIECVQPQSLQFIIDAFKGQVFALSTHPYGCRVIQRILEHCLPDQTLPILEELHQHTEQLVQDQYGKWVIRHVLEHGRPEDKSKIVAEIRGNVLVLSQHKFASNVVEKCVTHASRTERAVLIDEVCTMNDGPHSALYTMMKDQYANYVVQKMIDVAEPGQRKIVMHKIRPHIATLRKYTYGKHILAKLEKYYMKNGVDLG
How it was run: as §1

[3] = biological target: PUM1 PUF domain R7-QRD (Homo sapiens, UniProt Q14671 828-1176, S1079Q;N1080R;E1083D)
How it was run: as §1

[4] = biological target: T2, PUM1 PUF domain R6-LWV (Homo sapiens, UniProt Q14671 828-1176, N1043L;Y1044W;Q1047V)
T2 sequence: T1 sequence with K216L, R220V
How it was run: as §1

[5] = biological target: PUM1 PUF domain R3-GWI (Homo sapiens, UniProt Q14671 828-1176, C935G;R936W;Q939I)
How it was run: as §1

[6] = biological target: PUM1 PUF domain R1-KWE (Homo sapiens, UniProt Q14671 828-1176, S863K;R864W;Q867E)
How it was run: as §1

[7] = biological target: PUM1 PUF domain R3-RQG (Homo sapiens, UniProt Q14671 828-1176, C935R;R936Q;Q939G)
How it was run: as §1

[8] = biological target: PUM1 PUF domain R2-KLQ (Homo sapiens, UniProt Q14671 828-1176, N899K;Y900L)
How it was run: as §1

[9] = biological target: PUM1 PUF domain R4-DYN (Homo sapiens, UniProt Q14671 828-1176, N971D;H972Y;Q975N)
How it was run: as §1

For “GGCUAGAACUAGUGGAUCCCCCGGCGCCCGGCGGCUCGAGCCCGGGUAAGUGUUAAUAGUCUGCAUGCCGCCGGGCGCCAUGCCUGCAGGUCGACUCUAGAAAACAUG”, the binding signal [1] was 5.83 log2 enrichment (interaction score).
“GGCUAGAACUAGUGGAUCCCCCGGCGCCCGGCGGCUCGAGCCCGGGUAAGUGUAAAUAGUCUGCAUGCCGCCGGGCGCCAUGCCUGCAGGUCGACUCUAGAAAACAUG” was tested, and the binding signal [2] was 6.69 log2 enrichment (interaction score), the binding signal [3] was 2.72 log2 enrichment (interaction score) and the binding signal [4] was 3.67 log2 enrichment (interaction score). The binding signal [5] was 2.68 log2 enrichment (interaction score).
For “GGCUAGAACUAGUGGAUCCCCCGGCGCCCGGCGGCUCGAGCCCGGGUAAGUGUAAAUCGUCUGCAUGCCGCCGGGCGCCAUGCCUGCAGGUCGACUCUAGAAAACAUG”, the binding signal [6] was 4.74 log2 enrichment (interaction score).
With “GGCUAGAACUAGUGGAUCCCCCGGCGCCCGGCGGCUCGAGCCCGGGUAAGUGUAAUUAGUCUGCAUGCCGCCGGGCGCCAUGCCUGCAGGUCGACUCUAGAAAACAUG” the binding signal [7] was 4.14 log2 enrichment (interaction score).
With “GGCUAGAACUAGUGGAUCCCCCGGCGCCCGGCGGCUCGAGCCCGGGUAAGUGAAAAUAGUCUGCAUGCCGCCGGGCGCCAUGCCUGCAGGUCGACUCUAGAAAACAUG” the binding signal [4] was 2.8 log2 enrichment (interaction score).
For “GGCUAGAACUAGUGGAUCCCCCGGCGCCCGGCGGCUCGAGCCCGGGUAAGUGUAAAGAGUCUGCAUGCCGCCGGGCGCCAUGCCUGCAGGUCGACUCUAGAAAACAUG”, the binding signal [8] was 3.21 log2 enrichment (interaction score).
In the case of “GGCUAGAACUAGUGGAUCCCCCGGCGCCCGGCGGCUCGAGCCCGGGUAAGUGUAUAUAGUCUGCAUGCCGCCGGGCGCCAUGCCUGCAGGUCGACUCUAGAAAACAUG”, the binding signal [9] was 5.22 log2 enrichment (interaction score).
